Laboratory results taken from PubChem BioAssay (NCATS).
Inconclusive results are not listed. Activity calls are given as the source filed them. Calls come from the whole dose curve; as a rule, active = well fitted curve in the direction sought with a large enough effect; inconclusive = small, poorly fitted or top-dose-only effect, or another doubt; inactive = no such curve, though single readings can be large; an effect the other way counts as inactive or inconclusive.

How the values were obtained:
[1] = biological target: Calcium and integrin-binding protein 1 (Homo sapiens) (UniProt Q99828); assay: Primary qHTS for Identification of Calcium Integrin Binding Protein 1 (CIB1) Competitor (AID 1508620); details: CIB1-GST / FITC-alphaIIb peptide fluorescence polarization; series mostly up to 57.7 µM;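 note: GST tagged CIB1 binding a fluorescein labelled alphaIIb integrin peptide tracer; top concentration of the series differs between compounds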
Calcium and integrin-binding protein 1 (Homo sapiens), sequence (Q99828 whole entry, looked up): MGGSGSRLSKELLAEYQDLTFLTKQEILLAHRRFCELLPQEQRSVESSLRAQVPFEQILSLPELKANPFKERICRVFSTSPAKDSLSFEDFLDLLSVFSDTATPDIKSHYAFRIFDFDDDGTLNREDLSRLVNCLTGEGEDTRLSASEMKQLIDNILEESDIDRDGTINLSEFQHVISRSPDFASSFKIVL
Outline: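 CIB1-GST (1 uM final) and compound incubated 15 min at room temperature before adding FITC-alphaIIb peptide tracer (100 nM final). Competition for binding read by fluorescence polarization (ex 480, em 540) after another 15 min at room temperature.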

[2] = Primary qHTS for inhibitors of nuclear receptor binding SET domain protein 2 (NSD2) in an isogenic RCH-ACV NSD2 p.E1099K mutant (9B) (AID 1645876); details: RCH-ACV NSD2 E1099K (9B) viability, CellTiter-Glo, 72 h; series mostly up to 44.9 µM; note: nearly all actives have a fitted effect of over 70% in size
[3] = Primary qHTS for inhibitors of nuclear receptor binding SET domain protein 2 (NSD2) in an RCH-ACV wild type WT cells (2C) (AID 1645877); details: RCH-ACV (leukaemia line) NSD2 WT (2C) viability, CellTiter-Glo, 72 h; series mostly up to 44.9 µM; note: nearly all actives have a fitted effect of over 70% in size
% is set by controls: 0 for no effect and ±100 for the full control effect.

CC(C)C1C(OC(=O)/C=C/c2ccccc2)CC2(C)OC2CCC2(C)OC2C1O (stereo not drawn)
inactive: Potency [1] | Potency [2] | Potency [3]

COc1cc(C)c(C(=O)O[C@@H]2[C@H](O)[C@@H](CO)O[C@H]2n2ccc(=O)[nH]c2=O)c(OC)c1
inactive: Potency [1] | Potency [2] | Potency [3]

C=CC(C)(CCC=C(C)C)O[C@@H]1O[C@H](CO)[C@@H](O)[C@H](O)[C@H]1O (stereo partly drawn)
inactive: Potency [1] | Potency [2] | Potency [3]

Cc1c(NC(=O)N2CCOCC2)ccc2c1c1ccccc1n2C(C)C
inactive: Potency [1] | Potency [2] | Potency [3]

CC(C)=CC[C@H]1O[C@]2(O)C([C@H]3CCC4[C@@]5(C)CC[C@H](O[C@@H]6O[C@H](CO)[C@H](O)[C@H](O[C@@H]7O[C@H](CO)[C@@H](O)[C@H](O)[C@H]7O)[C@H]6O[C@@H]6O[C@@H](C)[C@H](O)[C@@H](O)[C@H]6O)C(C)(C)C5CC[C@@]4(C)[C@]3(C)[C@H]2O)[C@@]1(C)O (stereo partly drawn)
inactive: Potency [1] | activity change, negative = viability loss [2] -8.31% [at 9.23 µM] | activity change, negative = cell killing [3] -7.27% [at 9.23 µM]

CC1(C)CC[C@]2(C(=O)O[C@@H]3O[C@H](CO)[C@@H](O)[C@H](O)[C@H]3O)CC[C@]3(C)C(=CCC4[C@@]5(C)CC[C@H](O[C@@H]6O[C@H](C(=O)O)[C@@H](O)[C@H](O)[C@H]6OC6OC(CO)C(O)C(O)C6O)C(C)(C)C5CC[C@]43C)[C@@H]2C1 (stereo partly drawn)
inactive: Potency [1] | activity change, negative = viability loss [2] 0.32% [at 9.23 µM] | activity change, negative = cell killing [3] -5.08% [at 9.23 µM]

C[C@@H]1O[C@@H](O[C@H]2[C@@H]3C=CO[C@@H](O[C@@H]4O[C@H](CO)[C@@H](O)[C@H](O)[C@H]4O)[C@@H]3[C@@]3(CO)O[C@@H]23)[C@H](OC(=O)/C=C/c2ccc(O)cc2)[C@H](O)[C@H]1O
inactive: Potency [1] | Potency [2] | Potency [3]

CC(C)=CCC[C@](C)(O[C@@H]1O[C@H](CO[C@@H]2O[C@@H](CO)[C@H](O)[C@H]2O)[C@@H](O)[C@H](O)[C@H]1O)[C@H]1CC[C@]2(C)[C@@H]1[C@H](O)C[C@@H]1[C@@]3(C)CC[C@H](O[C@@H]4O[C@H](CO)[C@@H](O)[C@H](O)[C@H]4O[C@@H]4O[C@H](CO)[C@@H](O)[C@H](O)[C@H]4O)C(C)(C)[C@@H]3CC[C@]12C
inactive: Potency [1] | Potency [2] | Potency [3]

CC1(C)CCC[C@]2(C)C1CC=C(CO)[C@H]2CC/C(=C/CO)CO (stereo partly drawn)
inactive: Potency [1] | Potency [2] | Potency [3]

C=C1C(=O)OC[C@H]2C(C(=O)O)=CC3CC(C)(C)C[C@@]132 (stereo partly drawn)
inactive: Potency [1] | Potency [2] | Potency [3]

CC(=O)O[C@@H]1[C@H](O[C@@H]2O[C@H](CO)[C@@H](O)[C@H](O)[C@H]2O)[C@@H](O[C@@H]2O[C@@H](C)[C@H](O)[C@@H](O[C@@H]3O[C@H](CO)[C@@H](O)[C@H](O)[C@H]3O)[C@H]2O)[C@H](OC(=O)[C@]23CCC(C)(C)C[C@H]2C2=CCC4[C@@]5(C)C[C@H](O)[C@H](O[C@@H]6O[C@H](C(=O)O)[C@@H](O)[C@H](O)[C@H]6O)[C@@](C)(C(=O)O)C5CC[C@@]4(C)[C@]2(C)CC3)O[C@@H]1C (stereo partly drawn)
inactive: activity change, negative = inhibition [1] -1.12% [at 12.4 µM] | activity change, negative = viability loss [2] -4.25% [at 9.23 µM] | activity change, negative = cell killing [3] -3.72% [at 9.23 µM]

CC1(C)CC[C@]2(C(=O)OC3OC(CO)C(O)C(O)C3O)CC[C@]3(C)C(=CCC4[C@@]5(C)C[C@@H](O)[C@H](OC6OC(C(=O)O)C(O)C(O)C6O)C(C)(C)C5CC[C@]43C)[C@@H]2C1 (stereo partly drawn)
inactive: Potency [1] | activity change, negative = viability loss [2] -7.32% [at 9.23 µM] | activity change, negative = cell killing [3] -10.4% [at 9.23 µM]

C[C@H]1[C@H](C)CC[C@]2(C(=O)O)CC[C@]3(C)C(=CCC4[C@@]5(C)C[C@@H](O)[C@H](O)C(C)(C)C5CC[C@]43C)[C@H]12 (stereo partly drawn)
inactive: Potency [1] | Potency [2] | Potency [3]

C[C@]1(C2CCCC2)Cc2cc(OCC(=O)O)c(Cl)c(Cl)c2C1=O
inactive: Potency [1] | Potency [2] | Potency [3]

CC(C)c1ccc2c(c1)C(O)CC1C(C)(C(=O)O)CCCC21C (stereo not drawn)
inactive: Potency [1] | Potency [2] | Potency [3]

CCCO[C@@H]1O[C@H](CO)[C@@H](O)[C@H](O)[C@H]1O[C@@H]1OC[C@@H](O)[C@H](O)[C@H]1O
inactive: Potency [1] | Potency [2] | Potency [3]

CCC1OC(=O)C(C)CC(C)C(=O)/C(C)=C/C(C)C(=O)/C=C/C1(C)O (stereo not drawn)
inactive: Potency [1] | Potency [2] | Potency [3]

CC(=O)O[C@H]1[C@H](OC(=O)C(C)C)[C@]2(C)OC3(CC[C@]2(C)[C@H]2CCC[C@]4(CO4)[C@]12C)COC(=O)C3 (stereo partly drawn)
inactive: Potency [1] | Potency [2] | Potency [3]

CC1(C)C=Cc2c(ccc3c2N=C2C(C)(C)[C@@H]4C[C@]56CCCN5C(=O)[C@@]4(C[C@]23O)NC6=O)O1
inactive: Potency [1] | Potency [2] | Potency [3]

C=CC(C)(CC/C=C(\C)C(=O)OC[C@H]1O[C@@H](OC(C)(C=C)CC/C=C(\C)C(=O)O[C@H]2[C@H](O)[C@@H](O)[C@H](OC(C)(C=C)CC/C=C(\C)C(=O)O)O[C@@H]2CO)[C@H](O)[C@@H](O)[C@@H]1O)O[C@@H]1O[C@H](CO)[C@@H](O)[C@H](O)[C@H]1O (stereo partly drawn)
inactive: Potency [1] | activity change, negative = viability loss [2] -1.17% [at 9.23 µM] | outcome [3] inactive [at 9.23 µM]

O=C(/C=C/c1ccc(O)c(O)c1)OC[C@H]1O[C@@H](OC2CCCCC2O)[C@H](O)[C@@H](O)[C@@H]1O (stereo partly drawn)
inactive: Potency [1] | Potency [2] | Potency [3]

COc1cc(O)c2c(c1Cl)CC(C)OC2=O (stereo not drawn)
inactive: Potency [1] | Potency [2] | Potency [3]

CC(C)c1ccc2c(c1)C(O)CC1C(C)(CO)CCCC21C (stereo not drawn)
inactive: Potency [1] | Potency [2] | Potency [3]

C=C1C(OC(C)=O)CCC2(C)CC3(O)OC(=O)C(C)=C3CC12 (stereo not drawn)
inactive: Potency [1] | Potency [2] | Potency [3]

C[C@H]1[C@H](C)CC[C@]2(C(=O)OC3OC(CO)C(O)C(O)C3O)CC[C@]3(C(=O)O)C(=CCC4[C@@]5(C)CC[C@H](O[C@@H]6O[C@@H](C)[C@H](OC7OC(CO)C(O)C(O)C7O)[C@@H](O)[C@H]6O)C(C)(C)C5CC[C@]43C)[C@H]12 (stereo partly drawn)
inactive: Potency [1] | activity change, negative = viability loss [2] -7.55% [at 9.23 µM] | activity change, negative = cell killing [3] -2.86% [at 9.23 µM]

C=C(C(=O)O)[C@@H]1CC[C@@]2(C)CC[C@@H](O)C(=C)C2C1 (stereo partly drawn)
inactive: Potency [1] | Potency [2] | Potency [3]

CO[C@@H]1[C@]2(O)C(=O)N3/C=C\C(C)(C)c4[nH]c5ccccc5c4/C=C\3C(=O)N2[C@]23[C@H](CO)C(C)(C)N2c2ccccc2[C@]13O
inactive: Potency [1] | Potency [2] | Potency [3]

CCC/C=C/C=C/C1CC(O)C(O)C(=O)C1CO (stereo not drawn)
inactive: Potency [1] | Potency [2] | Potency [3]

COC(=O)c1c(CC=C(C)C)c(OC2OC(CO)C(O)C(O)C2O)c2ccccc2c1OC1OC(CO)C(O)C(O)C1O (stereo not drawn)
inactive: Potency [1] | Potency [2] | Potency [3]

CCC(C)/C=C(C)/C=C/C1=CC2=C(Cl)C(=O)C(C)(OC(C)=O)C(=O)C2=CN1C(CCC(=O)O)C(=O)O (stereo not drawn)
inactive: Potency [1] | Potency [2] | Potency [3]

C[C@@H]1CC[C@]2(C(=O)O)CC[C@]3(C)C(=CCC4[C@@]5(C)C[C@@H](O)[C@H](O)[C@@](C)(CO)C5CC[C@]43C)C2[C@H]1C (stereo partly drawn)
inactive: Potency [1] | Potency [2] | Potency [3]

C[C@H](O)C(O)(C(=O)OCc1ccccc1NC(=O)CCC(N)C(=O)O)[C@H](C)O (stereo partly drawn)
inactive: Potency [1] | Potency [2] | Potency [3]

OC[C@@]1(O)CO[C@@H](OC[C@H]2O[C@@H](OCc3ccccc3)[C@H](O)[C@@H](O)[C@@H]2O)[C@@H]1O
inactive: Potency [1] | Potency [2] | Potency [3]

CC(=O)/C=C/C1(O)C(C)=CC(=O)CC1(C)C (stereo not drawn)
inactive: Potency [1] | Potency [2] | Potency [3]

CCC1=C(C)C(=O)C(C)CC12C(=O)CCC2C(=O)O (stereo not drawn)
inactive: Potency [1] | Potency [2] | Potency [3]

CC1(C)CC[C@]2(C(=O)O)CC[C@]3(C)C(=CCC4[C@@]5(C)C[C@@H](O)[C@H](O)[C@@](C)(CO)C5CC[C@]43C)C2C1 (stereo partly drawn)
inactive: Potency [1] | Potency [2] | Potency [3]

COc1cc(C)c(C(=O)NC2C(C)OC(OC3CCC(C)C4C3C=C(C)C3/C(C)=C\CC/C(C)=C/C5(C)C=C(C(=O)O)C(C)CC56OC(=O)/C(=C(\O)C34C)C6=O)C(O)C2(C)O)c(O)c1 (stereo not drawn)
inactive: Potency [1] | activity change, negative = viability loss [2] 4.33% [at 9.23 µM] | outcome [3] inactive [at 9.23 µM]

COc1c2c(c(C)c3c1C(=O)OC3)OC1(C)CC(O)C34OC(OC)(CCC3(C)C1C2)OC4(C)CO (stereo not drawn)
inactive: Potency [1] | Potency [2] | Potency [3]

CC1(O)CCC2C(C3C1CCC3(C)O)C2(C)C (stereo not drawn)
inactive: Potency [1] | Potency [2] | Potency [3]

CC12CC(c3ccoc3)OC(=O)C1CCC1(C)C2CCC(O)C1(C)O (stereo not drawn)
inactive: Potency [1] | Potency [2] | Potency [3]

C=C1CCC2[C@](C)(CO)CCC[C@@]2(C)[C@@H]1CCC1=CCOC1=O (stereo partly drawn)
inactive: Potency [1] | Potency [2] | Potency [3]

C/C=C(/C)C(=O)O[C@@H]1C[C@@H](OC(=O)/C(C)=C\C)[C@@]2(C)C3C(=O)C=C(C)C2C3C1(C)C
inactive: Potency [1] | Potency [2] | Potency [3]

COc1cc(/C=C/C(=O)O[C@H]2[C@@H]3C=CO[C@@H](O[C@@H]4O[C@H](CO)[C@@H](O)[C@H](O)[C@H]4O)[C@@H]3[C@@]3(CO)O[C@@H]23)ccc1O
inactive: Potency [1] | Potency [2] | Potency [3]

CN(C)CC(c1ccc(O)cc1)C1(O)CCCCC1 (stereo not drawn)
inactive: Potency [1] | Potency [2] | Potency [3]

C[C@H]1[C@H](C)CC[C@]2(C(=O)O)CC[C@]3(C(=O)O)C(=CCC4[C@@]5(C)CC[C@H](O[C@@H]6O[C@@H](C)[C@H](O)[C@@H](O)[C@H]6O)C(C)(C)C5CC[C@]43C)[C@H]12 (stereo partly drawn)
inactive: Potency [1] | Potency [2] | Potency [3]

C[C@@H]1CC[C@]2(C(=O)O[C@@H]3O[C@H](CO[C@@H]4O[C@H](CO)[C@@H](O[C@@H]5O[C@@H](C)[C@H](O)[C@@H](O)[C@H]5O)[C@H](O)[C@H]4O)[C@@H](O)[C@H](O)[C@H]3O)CC[C@]3(C)C(=CCC4[C@@]5(C)C[C@@H](O)[C@H](O)[C@@](C)(CO)C5CC[C@]43C)C2[C@H]1C (stereo partly drawn)
inactive: Potency [1] | outcome [2] inactive [at 9.23 µM] | outcome [3] inactive [at 9.23 µM]
